Screening data deposited in PubChem BioAssay by Broad Institute.
C diff growth: blocks growth of Clostridium difficile; Clostridium difficile clinical isolate growth, OD600, 24 h; active compounds read low; growth activity, negative = inhibition, % at 16 µg/mL (by protocol); hit rate 0.25% among 86,000;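 active = mean growth activity at or below -80% and every replicate also at or below -80%; inconclusive = mean at or below -80% but some replicate above -80%; inactive = mean growth activity above -80%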
T cruzi growth-1: inhibitors of T. cruzi proliferation; T. cruzi beta-gal in NIH3T3, GalScreen luminescence, 90 h; inhibition, % at 8.34 µM; hit rate 5.9% among 77,000;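 active = mean inhibition above about 93%, with at least 55% of replicates each passing it, limit read from the data, passing the limit was not always enough; inconclusive = only one of those two conditions holds; inactive = neither condition holds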
Pf Dd2 inh: inhibitors of Plasmodium falciparum Dd2 growth. P. falciparum Dd2 growth, SYBR Green, 72 h; active compounds read low. activity change, % at 10 µM. hit rate 2.3% among 94,000. AID 1159554; in the data active = activity change below about -80%; inconclusive = no clear call, values can overlap the other calls
T cruzi growth-2: Trypanosoma cruzi proliferation inhibition; shares compounds with T cruzi growth-1; inhibition, % at 8.35 µM; hit rate 72% among 5,600; T. cruzi beta-gal in NIH3T3, GalScreen luminescence, 90 h;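 active = mean replicate inhibition above about 95% and at least 55% of replicates individually reaching it, limit read from the data; inconclusive = only one of the two criteria is met; inactive = neither criterion is met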
T cruzi growth-3: Trypanosoma cruzi proliferation inhibition. AID 651740. T. cruzi beta-gal in NIH3T3, GalScreen luminescence, 90 h. shares compounds with T cruzi growth-1. inhibition, % at 2.09 µM. hit rate 21% among 5,600;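 active = mean inhibition above about 95%, with at least 55% of replicates also reaching it, limit read from the data; inconclusive = meets just one of the two conditions; inactive = meets neither condition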
3T3 cytotox: kills mouse NIH/3T3 fibroblasts; hit rate 14% among 5,600; shares compounds with T cruzi growth-1; AID 651742; cytotoxicity (signal decrease), % at 8.35 µM; NIH/3T3 viability, CellTiter-Glo ATP luminescence, 90 h;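 active = mean signal decrease across replicates above about 35% based on untreated-well scatter, with enough replicates individually passing, limit read from the data; inconclusive = no rule stated though some were filed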
NIH3T3 tox 2: kills mouse NIH/3T3 fibroblasts; shares compounds with T cruzi growth-1; hit rate 56% among 5,600; inhibition, % at 24.9 µM; NIH/3T3 viability, CellTiter-Glo ATP luminescence, 90 h; AID 651744;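 active = mean loss of cell viability signal at or above a set limit, and enough replicates individually reaching it; inconclusive = meets only the mean limit or only the replicate share; inactive = meets neither condition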
Numbers stand for hits; - = inactive; ? = inconclusive; . = no result shown. Rows were chosen to be rich in hits. Some 6.8% of all compounds tested hit in one or more screens of this group.

SMILES	C diff growth	T cruzi growth-1	Pf Dd2 inh	T cruzi growth-2	T cruzi growth-3	3T3 cytotox	NIH3T3 tox 2
CNC[C@@H]1OCCCC[C@@H](C)Oc2ccc(NC(=O)Nc3ccc(C(F)(F)F)cc3)cc2C(=O)N([C@@H](C)CO)C[C@H]1C	-	?	-	-	-	-	-
CC(C)NC(=O)Nc1ccc2c(c1)C(=O)N([C@@H](C)CO)C[C@H](C)[C@@H](CN(C)C(=O)Nc1ccc(F)cc1)OCCCC[C@@H](C)O2	-	-	-	.	.	.	.
COc1ccc(COCC23N=C4SCCCN4[C@H](c4ccccc4O2)[C@H]3CO)cc1	-	.	.	.	.	.	.
COc1ccc2c3c([nH]c2c1)[C@H](CO)N(Cc1nccs1)CC31CCN(Cc2nccs2)CC1	.	.	-	.	.	.	.
Cc1ccc(S(=O)(=O)N(C)C[C@@H]2Oc3ccc(NC(=O)CCCN(C)C)cc3CC(=O)N([C@@H](C)CO)C[C@H]2C)cc1	-	-	-	.	.	.	.
O=C(C1CC1)N1CC(=O)N2[C@@H](CO)[C@H](c3ccc(C#CCc4ccccc4)cc3)[C@@H]2C1	-	.	-	.	.	.	.
Cc1cccc(S(=O)(=O)N2CCCCN3[C@H](CO)[C@H](c4ccc(-c5ccncc5)cc4)[C@H]3C2)c1	-	110	-	107	-	-	37
C[C@@H]1CN([C@H](C)CO)C(=O)c2cc(/C=C/c3ccccc3)cnc2O[C@@H]1CN(C)Cc1ccc2c(c1)OCO2	-	86	-	109	-	-	102
CCCN(C)C[C@@H]1Oc2ncc(C#CC3(O)CCCC3)cc2C(=O)N([C@@H](C)CO)C[C@@H]1C	-	-	-	.	.	.	.
COc1cccc(NC(=O)Nc2ccc3c(c2)C(=O)N(C)[C@@H]2CC[C@@H](CC(=O)NCCc4ccccc4)O[C@@H]2CO3)c1	-	-	.	.	.	.	.
COc1ccc(-c2ccc([C@H]3[C@@H](CO)N4CCCCN(C(=O)c5ccc6c(c5)OCO6)C[C@@H]34)cc2)cc1	-	118	-	107	-	46	43
C[C@H](CO)N1C[C@H](C)[C@H](CN(C)C(=O)Nc2cccc3ccccc23)Oc2c(NC(=O)c3ccncc3)cccc2C1=O	-	-	-	.	.	.	.
O=C(C1CC1)N1[C@H](CO)[C@@H]2c3ccccc3N(S(=O)(=O)c3ccc(F)cc3)C[C@@H]21	-	-	-	.	.	.	.
COc1ccccc1NC(=O)N[C@H]1C=C[C@@H](CC(=O)NCc2ccc(Cl)c(Cl)c2)O[C@H]1CO	.	-	-	.	.	.	.
CC(C)CC#Cc1cnc2c(c1)C(=O)N([C@@H](C)CO)C[C@@H](C)[C@H](CN(C)Cc1ccc(F)cc1)O2	-	?	-	103.7	-	-	104.6
Cc1ccc(S(=O)(=O)N[C@@H]2C=C[C@@H](CC(=O)NCCc3ccncc3)O[C@H]2CO)cc1	-	-	-	.	.	.	.
CCCNC(=O)C[C@@H]1C[C@H]2c3cc(NC(=O)Nc4ccc(OC)cc4)ccc3O[C@H]2[C@@H](CO)O1	-	-	-	.	.	.	.
C=CCNC(=O)[C@H]1[C@@H]2C(=O)O[C@@H](c3ccccc3)[C@@H](c3ccccc3)N2[C@@H](c2ccc(O)cc2)[C@]12C(=O)Nc1ccc(C#CC3=CCCCC3)cc12	-	.	.	.	.	.	.
C[C@H](CO)N1C[C@H](C)[C@@H](CN(C)Cc2ccc(C(F)(F)F)cc2)OCCCC[C@H](C)Oc2ccc(NC(=O)Nc3ccc(F)cc3)cc2C1=O	.	?	-	-	110.0	-	-
Cc1ccc(S(=O)(=O)N(C)C[C@@H]2OCCCC[C@@H](C)Oc3ccc(NC(=O)Nc4ccc5c(c4)OCO5)cc3C(=O)N([C@H](C)CO)C[C@H]2C)cc1	.	.	-	.	.	.	.
C[C@H]1CN([C@@H](C)CO)C(=O)c2ccccc2-c2ccccc2CO[C@@H]1CN(C)C(=O)Nc1ccnc(N2CCOCC2)c1	-	108	-	101	?	-	-
O=C(Cc1ccccc1)N[C@H]1CC[C@@H](CC(=O)N2CCCCC2)O[C@@H]1CO	-	-	-	.	.	.	.
CC(C)NC(=O)N1CCCCN2[C@H](CO)[C@H](c3ccc(C#CC4CC4)cc3)[C@H]2C1	-	110.4	-	112.6	-	-	66.0
C[C@@H]1CN([C@@H](C)CO)S(=O)(=O)c2ccc(/C=C/c3ccccc3)cc2O[C@@H]1CN(C)Cc1cccnc1	-	88.3	-	-	-	69.6	94.5
COc1ccccc1C#Cc1ccc([C@@H]2[C@@H](CO)N3CCCCN(C(=O)C4CCCC4)C[C@@H]23)cc1	-	116.5	-	102.3	98.3	-	104.6
SMILES	C diff growth	T cruzi growth-1	Pf Dd2 inh	T cruzi growth-2	T cruzi growth-3	3T3 cytotox	NIH3T3 tox 2
CCCNC(=O)N1C[C@H](O)COC[C@@H]2O[C@@H](CC(=O)N[C@H]3CCN(Cc4ccccc4)C3)CC[C@H]21	-	-	.	.	.	.	.
CC(C)NC(=O)Nc1cccc2c1O[C@H](CN(C)C(=O)Nc1ccc(C(F)(F)F)cc1)[C@@H](C)CN([C@H](C)CO)C2=O	-	-	-	.	.	.	.
C[C@@H]1CN([C@@H](C)CO)S(=O)(=O)c2ccc(C#CCN(C)C)cc2O[C@H]1CN(C)S(C)(=O)=O	-	-	.	.	.	.	.
COc1ccc(CN(C)C[C@H]2Oc3c(NC(=O)C4CC4)cccc3C(=O)N([C@H](C)CO)C[C@@H]2C)cc1	-	-	-	.	.	.	.
O=C(C[C@H]1C=C[C@@H](NS(=O)(=O)c2ccc(F)cc2)[C@H](CO)O1)NCc1ccc(Cl)c(Cl)c1	-	-	-	.	.	.	.
COc1ccc2c3c([nH]c2c1)[C@@H](CO)N(S(C)(=O)=O)CC31CCN(C(=O)Nc2ccccc2)CC1	-	.	-	.	.	.	.
O=C(Nc1ccccc1Cl)N1[C@@H]2CNC[C@H]1C2c1ccc(/C=C/c2ccccc2)cc1 (stereo not given in full)	-	.	-	.	.	.	.
C[C@H](CO)N1C[C@H](C)[C@H](CN(C)S(=O)(=O)c2ccc(F)cc2)Oc2ncc(C#Cc3ccccc3)cc2C1=O	.	106	-	?	-	-	28
O=C(C1CCOCC1)N1C[C@H]2[C@@H](c3ccccc31)[C@@H](CO)N2Cc1ccccc1Cl	-	-	-	.	.	.	.
COc1ccc2c3c(n(C)c2c1)[C@H](CO)N(C(=O)c1ccc(F)cc1)CC31CCN(C)CC1	-	.	-	.	.	.	.
Cc1ccc(S(=O)(=O)Nc2ccc3c(c2)C(=O)N([C@@H](C)CO)C[C@@H](C)[C@H](CN(C)S(=O)(=O)c2ccc(F)cc2)OCCCC[C@@H](C)O3)cc1	-	103	-	106	-	-	-
Cc1noc(C)c1S(=O)(=O)Nc1ccc2c(c1)CC(=O)N([C@H](C)CO)C[C@H](C)[C@@H](CN(C)S(=O)(=O)c1cccs1)O2	-	-	-	.	.	.	.
C[C@H]1CN([C@@H](C)CO)C(=O)c2cccc(NS(=O)(=O)c3ccccc3)c2O[C@H]1CN(C)Cc1ccc(-c2ccccc2)cc1	.	-	-	.	.	.	.
C[C@H]1CN([C@@H](C)CO)C(=O)c2cccc(NS(=O)(=O)c3ccc(Cl)cc3)c2O[C@H]1CN(C)Cc1ccc(C(=O)Nc2ccccc2N)cc1	-	104.2	-89.1	-	-	-	38.5
